# Test results taken from PubChem BioAssay (NCATS).
# Inconclusive results are not listed. Where a call stands in place of a potency, no number is given. Active and inactive are the calls of the source. Calls come from the whole dose curve; as a rule, active = well fitted inhibition curve with a large enough effect; inconclusive = small, poorly fitted or top-dose-only effect; inactive = flat fitted curve, though single readings scatter.
# Target: Aldehyde dehydrogenase, mitochondrial (Homo sapiens) (UniProt P05091)
# Assay: qHTS for Inhibitors of the Aldehyde Dehydrogenase Family (ALDH2) Primary screen (AID 2061308); note: nearly all actives have a fitted effect of over 55% in size
# Conditions: ALDH2 enzyme inhibition qHTS, 1536-well; series mostly up to 56 µM
row,SMILES,Potency
1,FC(F)(F)c1cc(-c2nc3ccccc3s2)cc(C(F)(F)F)c1,inactive
2,Cc1cccc(-c2csc(N3CCC(C(N)=O)CC3)n2)c1,inactive
3,C[C@@H]1COCCN1c1cc(C2(S(C)(=O)=O)CC2)nc(-c2cccc3[nH]ccc23)n1,inactive
4,Cn1c2cc(S(C)(=O)=O)sc2c2cnn(Cc3ccccc3F)c(=O)c21,inactive
5,C=C1C(=O)O[C@@H]2/C=C(/C)[C@@H](OC(C)=O)C/C=C(\C)C[C@@H](OC(=O)/C(=C/CO)CO)[C@@H]12,inactive
6,Fc1cnc(-c2ccccc2C(F)F)nc1NCC1CCN(c2cnccn2)C1 (stereo not given),inactive
7,C=C(C)C(=O)O[C@H]1/C(C=O)=C\CC/C(CO)=C/[C@H]2OC(=O)C(=C)[C@@H]2[C@@H]1OC,inactive
8,O=C1Cc2cc(S(=O)(=O)N3CCN(c4ccc(CO)cc4)CC3)ccc2N1,inactive
9,O=C1CCCC2=C1C(c1[nH]ncc1Cl)N=C(c1nc3ccccc3o1)N2 (stereo not given),inactive
10,Cc1cc(/C=C2/C(=O)Nc3ccccc32)cc(C)c1O,inactive
11,Cc1cnc(-c2ccccc2C(C)C)nc1NCc1ccc(-c2cccc(S(N)(=O)=O)c2)cc1,inactive
12,O=S(=O)(c1ccc2nc(Cl)c(Cl)nc2c1)N1CCN(S(=O)(=O)c2c(F)cccc2F)CC1,inactive
13,CCCCN1C(=O)c2ccccc2C1=O,inactive
14,O=[S+]([O-])(Nc1ccccc1)c1ccc(NCc2ccc(Cl)cc2O)cc1,inactive
15,Cc1cc2c(s1)c1cnn(Cc3cc(C(F)(F)F)cc(Cl)c3F)c(=O)c1n2C,inactive
16,NCCCC(=O)Nc1ccc(Cl)cc1C(=O)c1ccc[nH]1,inactive
17,O=C1CCCC2=C1C(c1[nH]ncc1Cl)NC(=NCc1ccncc1)N2 (stereo not given),inactive
18,Cc1csc(CNc2ncnc3ccc(-c4cccc(Cl)c4)cc23)c1,inactive
19,N#Cc1ccc(NS(=O)(=O)c2ccc3c(c2)CCC(=O)N3)cc1,inactive
20,COc1cccc(O)c1CNc1ccc(S(=O)(=O)Nc2nccs2)cc1,inactive

row,SMILES,Potency
1,Cc1cc(NS(=O)(=O)c2ccc(NC(=O)Cc3cccc4ccccc34)cc2)no1,inactive
2,C[C@H]1CN(S(=O)(=O)c2ccc3c(c2)OCCO3)CCN1S(=O)(=O)c1c(F)cccc1F,inactive
3,O=C(OCC#CCSc1nnc(-c2cccc3ccccc23)o1)c1sc2ccccc2c1Cl,inactive
4,Cc1cc(NS(=O)(=O)c2ccc(NC(=O)C(C)(C)c3ccc(Cl)c(Cl)c3)cc2)no1,inactive
5,O=C1CCc2cc(S(=O)(=O)Nc3ccc4ncccc4c3)ccc2N1,inactive
6,COc1nccc(-c2nc(Nc3ccc(F)c(F)c3)c3ccccc3n2)c1Cl,inactive
7,COc1ccc(OC)c(C2=Nn3c(nnc3-c3ccccc3C)SC2)c1,inactive
8,c1ccc2c(Nc3ccn[nH]3)nc(-c3ccncc3)nc2c1,inactive
9,COc1ccc(C2Nc3ccccc3C(=O)N2Cc2ccc3c(c2)OCO3)cc1COc1c(C)cc(NC(C)=O)cc1C (stereo not given),inactive
10,O=C1c2ccccc2C(=O)N1c1ccc(O)cc1,inactive
11,Cc1cc(N[S+](=O)([O-])c2ccc(NC(=O)Cc3ccccc3Cl)cc2)no1,inactive
12,O=[S+]([O-])(c1c(F)cccc1F)N1CCN([S+](=O)([O-])c2csc3ccccc23)CC1,inactive
13,Cc1ccc(C(=O)Oc2ccc(-c3nc4ccccc4[nH]3)cc2)cc1Br,inactive
14,CC(=O)Nc1sc2c(c1-c1cccc3c1sc1ccccc13)CCNC2,inactive
15,O=C1c2ccccc2C(=O)N1c1ccc2ncccc2c1,inactive
16,Cc1ccc(C(=O)Nc2ccc(N3CCCCC3)cc2)cc1,inactive
17,CC(=O)Nc1sc2c(c1-c1ccccc1F)CCNC2,inactive
18,Cc1cc(-c2ccccc2)nc2c(C(=O)Nc3ccc(Cl)c(Cl)c3)cnn12,inactive
19,O=C(Nc1ccc([S+](=O)([O-])Nc2nccs2)cc1)c1ncn[nH]1,inactive
20,COc1ccc(C2c3c(N)nc(CCCc4ccccc4)nc3Oc3ccc4ccccc4c32)cc1OC (stereo not given),inactive
